Assay results from the supplement of paper PMC10849652.
Of roughly 8,800 targets only a part is listed; those with a hit were picked by preference. About 0.5% of all pairs of compound and target were hits. A number with no mark means an inactive call.

Columns and labels:
Assay in all cases: log2 fold change, soluble protein after heating vs DMSO (PISA); higher = thermal stabilisation; K562 lysate, 10 uM; active = over 0.2 and 3.5 SD of the protein, either way, in both replicates (recomputed)
vemurafenib = compound: CCCS(=O)(=O)Nc1ccc(F)c(C(=O)c2c[nH]c3ncc(-c4ccc(Cl)cc4)cc23)c1F [vemurafenib]
In short: (§1)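 Pellets of K562 cells were dounce-homogenised in PBS pH 7.4 with 1 mM MgCl2, and the crude extract was held at 1 mg/mL protein for a 30 min treatment with 10 μM compound. Aliquots were heated for 3 min over 48°C-58°C and pooled before NP-40 was added to 0.5% at 4°C. The supernatant from 21,000xg for 90 min was quantified by TMTpro 16plex LC-MS/MS with channel sums equalised. Values are reported from duplicates as log-two fold change in thermal stability relative to solvent controls.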

[1] = compound: CCCS(=O)(=O)Nc1ccc(F)c(C(=O)c2c[nH]c3ncc(Cl)cc23)c1F
In short: as §1

barasertib = compound: CCN(CCCOc1ccc2c(Nc3cc(CC(=O)Nc4cccc(F)c4)[nH]n3)ncnc2c1)CCOP(=O)(O)O [barasertib]
In short: as §1

[2] = compound: CC[C@@H]1C(=O)N(C)c2cnc(Nc3ccc(C(=O)NC4CCN(C)CC4)cc3OC)nc2N1C1CCCC1
In short: as §1

volasertib = compound: CC[C@@H]1C(=O)N(C)c2cnc(Nc3ccc(C(=O)N[C@H]4CC[C@H](N5CCN(CC6CC6)CC5)CC4)cc3OC)nc2N1C(C)C [volasertib]
In short: as §1

[3] = compound: CCn1c(C(=O)N(C2CC2)C2CC2)cc2c3c(ncn3C)c(Nc3cc(C)n(C)n3)nc21
In short: as §1

[4] = compound: CCn1cc(-c2ccnc3[nH]c(-c4cccc(CN(C)C)c4)cc23)c(-c2ccc(NC(=O)N(C)C)cc2)n1
In short: as §1

[5] = compound: CN1CCC(CNc2ccc3ncc(-c4cccc(OC(F)(F)F)c4)n3n2)CC1
In short: as §1

saracatinib = compound: CN1CCN(CCOc2cc(OC3CCOCC3)c3c(Nc4c(Cl)ccc5c4OCO5)ncnc3c2)CC1 [saracatinib]
In short: as §1

sotrastaurin = compound: CN1CCN(c2nc(C3=C(c4c[nH]c5ccccc45)C(=O)NC3=O)c3ccccc3n2)CC1 [sotrastaurin]
In short: as §1

Sequence of UniProt Q9NP73 (Q9NP73 whole entry, looked up): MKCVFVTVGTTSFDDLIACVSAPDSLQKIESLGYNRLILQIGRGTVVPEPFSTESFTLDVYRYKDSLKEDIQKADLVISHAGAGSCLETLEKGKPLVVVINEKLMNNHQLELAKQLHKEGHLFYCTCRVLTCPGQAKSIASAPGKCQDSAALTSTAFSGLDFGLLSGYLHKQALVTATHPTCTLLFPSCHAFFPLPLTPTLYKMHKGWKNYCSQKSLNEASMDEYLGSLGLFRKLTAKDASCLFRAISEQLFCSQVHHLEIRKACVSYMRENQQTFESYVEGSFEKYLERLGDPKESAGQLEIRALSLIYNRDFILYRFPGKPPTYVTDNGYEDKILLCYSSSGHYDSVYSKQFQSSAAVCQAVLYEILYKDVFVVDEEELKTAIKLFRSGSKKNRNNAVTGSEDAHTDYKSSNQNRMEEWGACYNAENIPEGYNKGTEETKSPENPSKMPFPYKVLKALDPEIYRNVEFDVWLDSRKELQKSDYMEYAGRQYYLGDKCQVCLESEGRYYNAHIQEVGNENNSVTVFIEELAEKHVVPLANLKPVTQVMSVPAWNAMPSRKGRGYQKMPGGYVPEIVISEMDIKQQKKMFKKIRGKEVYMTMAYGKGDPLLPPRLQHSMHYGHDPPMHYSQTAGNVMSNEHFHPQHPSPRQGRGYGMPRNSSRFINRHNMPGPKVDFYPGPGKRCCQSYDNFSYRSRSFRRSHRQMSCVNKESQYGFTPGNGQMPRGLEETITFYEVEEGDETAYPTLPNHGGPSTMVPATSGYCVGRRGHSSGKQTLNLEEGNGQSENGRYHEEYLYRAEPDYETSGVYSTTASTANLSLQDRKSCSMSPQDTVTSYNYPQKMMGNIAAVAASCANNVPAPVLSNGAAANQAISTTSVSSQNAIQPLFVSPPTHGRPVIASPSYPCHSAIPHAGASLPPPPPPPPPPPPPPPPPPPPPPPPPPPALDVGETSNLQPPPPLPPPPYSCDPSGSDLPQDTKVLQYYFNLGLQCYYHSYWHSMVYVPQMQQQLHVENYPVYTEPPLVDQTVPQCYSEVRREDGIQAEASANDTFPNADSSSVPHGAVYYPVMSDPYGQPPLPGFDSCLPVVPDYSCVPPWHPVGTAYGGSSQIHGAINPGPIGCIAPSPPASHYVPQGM
Sequence of UniProt Q8N2K0 (Q8N2K0 whole entry, looked up): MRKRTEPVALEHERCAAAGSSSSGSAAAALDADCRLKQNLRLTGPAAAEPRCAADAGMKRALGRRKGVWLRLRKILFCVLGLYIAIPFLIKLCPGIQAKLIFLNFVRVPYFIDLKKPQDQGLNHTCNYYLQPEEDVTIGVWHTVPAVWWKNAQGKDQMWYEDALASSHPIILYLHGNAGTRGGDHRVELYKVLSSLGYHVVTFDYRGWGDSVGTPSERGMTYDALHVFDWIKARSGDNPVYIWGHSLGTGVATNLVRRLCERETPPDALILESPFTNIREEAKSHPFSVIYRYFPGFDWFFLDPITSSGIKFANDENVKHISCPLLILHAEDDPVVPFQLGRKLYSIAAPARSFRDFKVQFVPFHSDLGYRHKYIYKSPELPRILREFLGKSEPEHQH
Sequence of UniProt P00568 (P00568 whole entry, looked up): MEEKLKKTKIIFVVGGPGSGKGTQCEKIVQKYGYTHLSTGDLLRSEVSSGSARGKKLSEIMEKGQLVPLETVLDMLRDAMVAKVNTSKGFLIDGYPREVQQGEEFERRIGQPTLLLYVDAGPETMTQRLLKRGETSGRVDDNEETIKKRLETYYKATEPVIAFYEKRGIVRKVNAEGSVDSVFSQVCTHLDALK
Sequence of UniProt Q9NWX5 (Q9NWX5 whole entry, looked up): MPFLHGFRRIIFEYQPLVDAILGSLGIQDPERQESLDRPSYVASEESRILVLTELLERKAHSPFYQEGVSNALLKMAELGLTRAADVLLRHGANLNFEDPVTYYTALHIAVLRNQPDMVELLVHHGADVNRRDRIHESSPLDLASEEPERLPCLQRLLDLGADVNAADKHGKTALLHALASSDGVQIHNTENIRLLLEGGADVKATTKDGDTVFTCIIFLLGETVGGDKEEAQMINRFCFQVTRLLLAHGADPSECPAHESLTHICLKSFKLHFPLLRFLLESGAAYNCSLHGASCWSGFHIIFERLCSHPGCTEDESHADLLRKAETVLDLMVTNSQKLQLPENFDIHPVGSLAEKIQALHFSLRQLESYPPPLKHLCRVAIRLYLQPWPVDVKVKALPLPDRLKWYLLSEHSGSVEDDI
Sequence of UniProt O43182 (O43182 whole entry, looked up): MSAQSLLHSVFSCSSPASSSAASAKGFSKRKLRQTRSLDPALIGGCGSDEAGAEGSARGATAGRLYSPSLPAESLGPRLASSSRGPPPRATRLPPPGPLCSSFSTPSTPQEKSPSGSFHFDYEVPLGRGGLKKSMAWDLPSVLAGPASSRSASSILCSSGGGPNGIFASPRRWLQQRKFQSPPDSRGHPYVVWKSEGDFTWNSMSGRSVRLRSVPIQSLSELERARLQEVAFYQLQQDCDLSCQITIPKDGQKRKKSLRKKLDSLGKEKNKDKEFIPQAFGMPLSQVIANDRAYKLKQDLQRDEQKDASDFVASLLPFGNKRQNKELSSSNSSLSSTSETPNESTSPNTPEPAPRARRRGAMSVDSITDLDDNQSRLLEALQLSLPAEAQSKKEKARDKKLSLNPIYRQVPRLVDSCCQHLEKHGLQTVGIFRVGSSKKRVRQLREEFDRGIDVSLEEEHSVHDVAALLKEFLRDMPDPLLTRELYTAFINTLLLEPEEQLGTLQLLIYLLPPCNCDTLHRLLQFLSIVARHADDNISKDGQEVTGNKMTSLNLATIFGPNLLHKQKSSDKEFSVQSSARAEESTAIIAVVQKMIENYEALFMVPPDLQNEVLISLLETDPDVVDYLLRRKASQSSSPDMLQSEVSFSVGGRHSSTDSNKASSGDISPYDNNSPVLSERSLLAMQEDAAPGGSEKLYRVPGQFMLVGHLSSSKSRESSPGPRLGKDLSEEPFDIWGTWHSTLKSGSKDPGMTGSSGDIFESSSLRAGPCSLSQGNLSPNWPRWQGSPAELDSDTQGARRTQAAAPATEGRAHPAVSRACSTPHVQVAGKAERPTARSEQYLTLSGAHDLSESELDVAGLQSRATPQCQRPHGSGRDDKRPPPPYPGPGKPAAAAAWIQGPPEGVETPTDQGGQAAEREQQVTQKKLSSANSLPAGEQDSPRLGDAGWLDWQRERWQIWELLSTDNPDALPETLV
Sequence of UniProt P55265 (P55265 whole entry, looked up): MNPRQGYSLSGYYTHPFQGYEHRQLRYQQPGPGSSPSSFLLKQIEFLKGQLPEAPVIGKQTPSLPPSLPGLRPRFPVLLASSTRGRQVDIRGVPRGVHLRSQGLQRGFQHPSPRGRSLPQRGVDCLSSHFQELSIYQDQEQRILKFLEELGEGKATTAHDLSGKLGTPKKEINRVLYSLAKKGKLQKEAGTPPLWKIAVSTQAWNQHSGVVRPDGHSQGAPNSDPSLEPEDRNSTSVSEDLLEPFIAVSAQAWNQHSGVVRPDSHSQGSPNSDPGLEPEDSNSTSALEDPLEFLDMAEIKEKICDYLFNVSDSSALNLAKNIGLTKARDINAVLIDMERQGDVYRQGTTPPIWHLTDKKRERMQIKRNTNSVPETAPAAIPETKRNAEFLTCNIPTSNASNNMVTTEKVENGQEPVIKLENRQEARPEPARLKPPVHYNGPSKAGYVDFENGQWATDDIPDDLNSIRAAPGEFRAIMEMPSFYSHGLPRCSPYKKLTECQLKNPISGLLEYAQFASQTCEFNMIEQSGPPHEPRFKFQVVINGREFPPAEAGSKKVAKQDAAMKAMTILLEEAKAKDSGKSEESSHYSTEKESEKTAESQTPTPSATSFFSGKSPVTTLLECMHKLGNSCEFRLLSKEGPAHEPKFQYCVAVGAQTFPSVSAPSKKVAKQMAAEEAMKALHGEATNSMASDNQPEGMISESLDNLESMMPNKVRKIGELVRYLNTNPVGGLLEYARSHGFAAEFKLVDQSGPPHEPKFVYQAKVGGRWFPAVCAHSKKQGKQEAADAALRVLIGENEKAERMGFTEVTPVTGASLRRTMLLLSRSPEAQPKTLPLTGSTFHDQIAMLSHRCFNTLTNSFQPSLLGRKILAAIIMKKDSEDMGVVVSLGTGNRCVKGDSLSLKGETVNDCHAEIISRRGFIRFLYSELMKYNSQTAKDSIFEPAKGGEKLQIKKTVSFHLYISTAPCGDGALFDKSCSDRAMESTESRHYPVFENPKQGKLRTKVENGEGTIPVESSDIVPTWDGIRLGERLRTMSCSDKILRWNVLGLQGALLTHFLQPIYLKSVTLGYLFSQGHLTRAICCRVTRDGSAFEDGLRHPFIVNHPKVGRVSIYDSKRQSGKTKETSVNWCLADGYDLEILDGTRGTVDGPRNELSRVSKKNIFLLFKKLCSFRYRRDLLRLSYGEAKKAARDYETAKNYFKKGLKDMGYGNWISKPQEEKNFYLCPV
Sequence of UniProt Q8IZP0 (Q8IZP0 whole entry, looked up): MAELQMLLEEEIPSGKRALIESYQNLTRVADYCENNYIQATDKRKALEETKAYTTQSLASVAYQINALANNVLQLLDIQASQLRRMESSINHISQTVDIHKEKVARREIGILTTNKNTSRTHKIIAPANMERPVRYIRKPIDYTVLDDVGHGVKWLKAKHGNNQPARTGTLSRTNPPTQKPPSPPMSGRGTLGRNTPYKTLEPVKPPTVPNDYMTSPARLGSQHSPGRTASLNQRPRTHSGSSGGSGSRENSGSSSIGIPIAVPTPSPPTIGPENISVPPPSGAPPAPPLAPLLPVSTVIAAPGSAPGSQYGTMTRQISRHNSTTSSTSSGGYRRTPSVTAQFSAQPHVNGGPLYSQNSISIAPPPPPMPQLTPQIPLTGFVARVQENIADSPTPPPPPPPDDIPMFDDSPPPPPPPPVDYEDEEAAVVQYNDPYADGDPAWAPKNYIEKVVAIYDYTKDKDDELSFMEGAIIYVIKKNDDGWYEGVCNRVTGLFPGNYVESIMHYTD
Sequence of UniProt Q9NRW3 (Q9NRW3 whole entry, looked up): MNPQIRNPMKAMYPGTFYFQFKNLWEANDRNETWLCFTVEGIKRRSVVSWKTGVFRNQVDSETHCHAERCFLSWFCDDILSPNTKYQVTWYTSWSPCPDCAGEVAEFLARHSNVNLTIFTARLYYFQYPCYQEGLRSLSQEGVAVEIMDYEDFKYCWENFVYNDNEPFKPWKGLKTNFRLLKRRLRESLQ

Target | log2 fold change (vemurafenib) | log2 fold change [1] | log2 fold change (barasertib) | log2 fold change [2] | log2 fold change (volasertib) | log2 fold change [3] | log2 fold change [4] | log2 fold change [5] | log2 fold change (saracatinib) | log2 fold change (sotrastaurin)
AMPD3 isoform 4 (UniProt Q01432) | -0.021 | 0.005 | 0.017 | -0.033 | -0.026 | -0.029 | 0.1 | -0.046 | 0.043 | 0.024
AGPAT1 (UniProt Q99943) | 0.008 | 0.016 | 0.038 | -0.013 | 0.006 | -0.004 | 0.068 | -0.049 | 0.038 | -0.009
ADD1 isoform 4 (UniProt P35611) | 0.061 | -0.003 | -0.089 | 0.164 | 0.061 | -0.345 | -0.61 | 0.397 | 0.083 | 
ABCD3 (UniProt P28288) | 0.078 | 0.058 | 0.053 | -0.077 | -0.029 | -0.07 | -0.054 | 0.044 | -0.071 | 0.073
APOBEC3C (UniProt Q9NRW3) | -0.027 | 0.021 | -0.006 | 0.075 | -0.014 | -0.081 | -0.038 | 0.034 | 0.018 | 0.114
ABHD12 isoform 2 (UniProt Q8N2K0) | -0.049 | 0.077 | -0.015 | 0.034 | 0.006 | -0.055 | 0.119 | -0.111 | -0.039 | 0.018
ANKRD52 (UniProt Q8NB46) | -0.052 | 0.032 | 0.029 | -0.019 | 0.097 | 0.063 | 0.061 | -0.015 | -0.022 | -0.008
ANLN (UniProt Q9NQW6) | -0.012 | 0.019 | 0.003 | 0.01 | -0.014 | -0.035 | -0.067 | -0.014 | 0.002 | 0.009
ANKRD27 (UniProt Q96NW4) | -0.016 | 0.006 | 0.043 | 0.01 | -0.075 | 0.001 | -0.042 | -0.073 | 0.054 | -0.002
ARHGAP6 (UniProt O43182) | 0.074 | 0.038 | 0.116 | -0.038 | -0.107 | -0.014 | 0.072 | -0.139 | 0.031 | -0.049
ABCA3 (UniProt Q99758) | 0.114 | -0.044 | 0.057 | -0.009 | 0.089 | -0.163 | -0.086 | 0.051 | -0.05 | 0.031
ALDH5A1 isoform 2 (UniProt P51649) | -0.016 | 0.011 | -0.009 | -0.024 | -0.001 | 0.031 | 0.004 | 0.008 | 0 | -0.023
ASB6 (UniProt Q9NWX5) | -0.249 | -0.039 | 0.109 | 0.651 (active) | -0.026 | -0.002 | 0.182 | 0.075 | -0.05 | -0.01
ABCF2 isoform 2 (UniProt Q9UG63) | 0.017 | 0.002 | -0.014 | -0.072 | -0.045 | 0.026 | -0.008 | -0.026 | 0 | 0.036
ABHD17A isoform 2 (UniProt Q96GS6) | -0.007 | -0.08 | 0.007 | 0.036 | 0.012 | 0.022 | 0.001 | 0.013 | -0.027 | -0.05
ALG13 (UniProt Q9NP73) | 0.014 | 0.015 | 0.054 | 0.041 | -0.041 | -0.016 | -0.14 | 0.086 | 0.023 | 0.017
ABI1 isoform 9 (UniProt Q8IZP0) | -0.021 | 0.005 | -0.01 | 0.052 | -0.038 | -0.001 | -0.116 | 0.217 | -0.029 | -0.019
ARAF (UniProt P10398) | 0.411 (active) | 0.058 | 0.015 | -0.069 | -0.038 | -0.015 | 0.042 | 0 | 0.005 | 0.002
AK1 (UniProt P00568) | 0.01 | -0.036 | -0.012 | -0.027 | 0.021 | 0.017 | 0.332 (active) | -0.135 | -0.012 | -0.024
ADAMTS5 (UniProt Q9UNA0) | 0.063 | 0.047 | 0.038 | 0.066 | 0.038 | -0.15 | -0.939 (active) | 0.292 | 0.083 | -0.045
AK4 (UniProt P27144) | -0.068 | 0.018 | 0.11 | -0.057 | -0.024 | 0.023 | -0.036 | -0.002 | -0.016 | 0.05
ACBD6 (UniProt Q9BR61) | 0.028 | 0.035 | -0.006 | -0.025 | -0.082 | 0.013 | -0.009 | 0.006 | -0.015 | 0.014
ABCF3 (UniProt Q9NUQ8) | 0.013 | 0.037 | 0.03 | -0.079 | -0.099 | 0.044 | 0.015 | -0.059 | -0.006 | 0.033
APAF1 (UniProt O14727) | -0.014 | -0.012 | 0.073 | -0.087 | -0.056 | 0.001 | 0.115 | -0.012 | -0.028 | 0.015
ADD1 isoform 3 (UniProt P35611) | -0.025 | -0.002 | -0.001 | 0.036 | 0.007 | -0.002 | -0.013 | 0.054 | 0.002 | 0
ADAR isoform 4 (UniProt P55265) | 0.077 | 0.051 | 0.061 | 0.011 | 0.003 | 0.025 | -0.001 | -0.049 | 0.04 | 0.032
APEX1 (UniProt P27695) | 0.019 | 0.017 | -0.027 | -0.03 | -0.004 | 0.043 | 0.37 (active) | -0.07 | -0.001 | 0.009
ABHD16A (UniProt O95870) | 0.074 | 0.012 | 0.026 | 0.141 | 0.002 | -0.059 | -0.001 | 0.019 | 0.021 | 0.051
AARS2 (UniProt Q5JTZ9) | 0.041 | -0.052 | 0.029 | -0.055 | -0.037 | 0.027 | 0.027 | -0.053 | 0.003 | 0.031
